Measurements from PubChem BioAssay (NCI).
“And” between values parts separate entries of the source, which are not always exact repeats. Identical values can stand only once. This is part of a sample that, as a whole, favours compounds with a hit. Of some 83,000 tested, about 20% had one in any assay.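 Testing used 96-well plates and a 48-hour single-concentration exposure. Example: -40 means 40% of the starting cells died.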 Values without a mark were called inactive. The source made the active and inactive calls.

System: UO-31 renal
Assay: NCI-60 one-dose screen, 48 h (100 = growth as untreated, 0 = no growth, -100 = all killed)
Settings: 10 µM unless noted
Procedure: Growth inhibition of the UO-31 human tumor cell line is measured as a screen for anti-cancer activity. Cells are grown in 96 well plates and exposed to the test compound for 48 hours. Compounds are tested at a single concentration, which is 10^-5 M for most compounds. The reported endpoint is percent growth (GI% or GIPRCNT), where numbers from 0 - 100% represent growth inhibition, and numbers from -100% - 0 represent cell death. For example, a value of 40 represents 60% growth inhibition. A value of 0 means no net growth occurred over the course of the experiment. A value of -40 indicates 40% of cells at the beginning of the experiment died by the end of the experiment. A value of -100 means all cells are dead at the end of the experiment.
NCI-60 Human Tumor Cell Lines Screen was performed using the standard one-dose NCI protocol, which is described in more detail at https://dtp.cancer.gov/discovery_development/nci-60/default.htm.
Compounds with GIPRCNT values below 10 were considered active. Activity score was based on GIPRCNT using the following formula: […]
Score is 0 for GIPRCNT values of 100 or above, 50 for GIPRCNT values of 0, and 100 for GIPRCNT values of -100.

| Structure (SMILES) | growth |
| --- | --- |
| Cn1cc(-c2cc(N)n3nc(-c4c[nH]c5ccccc45)cc3n2)c2cc(F)ccc21 | 59.7% |
| Cc1ccccc1NC(=O)c1cccc(NC(=O)CCl)c1 | 71.3% |
| COc1cc(C2CC(c3cc(OC)c(OC)c(OC)c3)=Nc3c(N)nc(N)nc3N2)ccc1Oc1nc(Nc2ccc(F)cc2)nc(N(C)C)n1 (stereo not given) | 40.3% |
| CCCCCCCOc1ccc(S(=O)(=O)Nc2ccc(C)c(F)c2C(=O)O)cc1 | 75% |
| COc1ccc([C@H]2C(C(=O)c3ccc(Cl)cc3)C3(N[C@@H]2c2ccccc2)C(=O)Nc2ccccc23)cc1 (stereo not given in full) | 13.2% |
| NC(=O)c1ccc(-c2ccc3ncnc(N4CCc5cc(F)c(Cl)cc54)c3c2)cn1 | 33.1% |
| COc1c(B(O)O)cc(F)cc1-c1nc2c(F)cc3[nH]ncc3c2c2c1CCCC2 | 3.57% (active) |
| CN1CCN(C(=O)CCN(C(=O)Oc2cc3c(c4ccccc24)[C@H](CCl)CN3C(=O)c2cc3cc(OCCCN4CCC4)ccc3[nH]2)[C@H]2CCSSC2)CC1 | -37.7% (active) |
| C#CCN(C)CCCOc1ccc(N(CC)C(=O)c2cc(C(C)C)c(O)cc2O)cc1Cl | 8.11% (active) |
| c1ccc(CSc2nnc(-c3ccc4nc(-c5ccccc5)[nH]c4c3)o2)cc1 | 40.6% |
| O=C(OCCOCCO)N(c1cccc(Br)c1)c1nc(SCCN2CCOCC2)nc2c1cnn2CC(Cl)c1ccc(Br)cc1 (stereo not given) | -3.09% (active) |
| CCCCCCCCc1ccc(C(=O)Nc2ccc(C)cc2C(=O)O)cc1 | 76.3% |
| CN(C)c1nc(NCCNS(=O)(=O)c2ccc(C(=O)/C=C/c3ccc(Cl)cc3)cc2)nc(N2CCOCC2)n1 | -61% (active) |
| COC(=O)c1cc(C(C)=O)n2c3ccccc3c3ccccc3c12 | 38% |
| COc1ccc(C(=O)C[n+]2cccc3c4ccccc4ccc32)cc1 | 56.5% |
| COc1cc2cc(C(=O)N3C[C@@H](CCl)c4c3cc(OC(=O)N(CCC(=O)N3CCN(C)CC3)C3CCCCC3)c3ccccc43)[nH]c2c(OC)c1OC | -73.2% (active) |
| CN(C)c1nc(NCCNS(=O)(=O)c2ccc(C3=Nc4c(N)nc(N)nc4NC(c4ccc(Cl)cc4)C3)cc2)nc(N2CCOCC2)n1 (stereo not given) | 59.9% |
| NS(=O)(=O)c1ccc(Nc2nc(SCC(=O)c3ccc(F)cc3)nc3ccccc23)cc1 | 29.1% |
| CCCCNc1ccc2c3c(cccc13)C(=O)N(NCC(O)COc1ccc3c(C)cc(=O)oc3c1)C2=O (stereo not given) | 43.5% |
| CCOC(=O)/C(F)=C/C1CC1CCc1ccc(OCC)cc1 (stereo not given) | 73.8% |

| Structure (SMILES) | growth |
| --- | --- |
| CN1CCN(C(=O)Oc2cc3c(c4ccccc24)[C@H](CCl)CN3C(=O)c2cc3cc(OCCCN4CCC4)ccc3[nH]2)[C@H]2CSSC[C@H]21 | -11.4% (active) |
| O=C(N/N=C/c1ccsc1)c1[nH]c2ccc(Br)cc2c1-c1ccccc1 | -49.4% (active) |
| Nc1nnc(-c2cncc(Br)c2)c(-c2c[nH]c3ccc(Cl)cc23)n1 | 41.4% |
| CC1CCc2c(sc3nc(SCC(=O)c4cccc([N+](=O)[O-])c4)n(-c4ccccc4)c(=O)c23)C1 (stereo not given) | 91.5% |
| Nc1cccc(-n2c(COc3ccc(I)cc3)nc3ccccc32)c1 | 43.6% and 81.3% |
| O=c1[nH]c2ccccc2cc1CSc1ccccc1Nc1nccc(-c2ccc3c(c2)OCO3)n1 | 77.6% |
| Cc1cnc2ccc(Oc3ccccc3-c3ccccc3)nn12 | 90.1% |
| Cc1[nH]nc2ccc3nc(-c4cnn(CCO)c4)c4c(c3c12)CCCC4 | 21.5% |
| C[C@H](NC(=O)c1ccc2c(-c3ccc(C(F)(F)F)cc3)cccc2c1)c1ccccn1 | 13.6% |
| COc1ccc2[nH]c(=O)c(CSc3ccccc3Nc3nccc(-c4ccc(C(F)(F)F)cc4)n3)cc2c1 | 26.9% |
| C#CCCCNCCNc1ccnc2cc(Cl)ccc12 | 60.8% |
| COc1nc(N)ncc1-c1ccc2ncnc(N3CCc4cc(F)c(Cl)cc43)c2c1 | -32.4% (active) |
| N#C/C(=C1/C(=O)Nc2ccccc21)c1nnc(NC(=O)c2ccc(-n3c(=O)[nH]c4ccccc4c3=O)cc2)s1 | 29.5% |
| CCCSc1nnc(-c2c(C)nc3sccn23)o1 | 69.9% |
| CCCCCCCCc1ccc(C(=O)Nc2ccc(C)c(OP(=O)(O)O)c2)cc1 | 62.4% |
| O=C(CSc1nnc(-c2ccc(-c3nc4ccc(Cl)cc4[nH]3)cc2)o1)Nc1ccc(Br)cc1 | 36.6% |
| O=C1c2cccc3c(N4CCN(c5ccccc5)CC4)ccc(c23)C(=O)N1c1cccc(-c2nn(-c3ccccc3)cc2-c2nc3ccccc3s2)c1 | 68.1% |
| CC[C@]12C=CCN3CC[C@@]4(c5ccc(OC)cc5N(C)[C@H]4[C@@](O)(C(=O)OC)[C@@H]1OC(=O)CCCC[P+](c1ccc(F)cc1)(c1ccc(F)cc1)c1ccc(F)cc1)[C@@H]32 | 85.9% |
| COc1ccc(-c2nc3ccccc3n2CC(=O)N=Nc2c(O)[nH]c3ccc(OC)cc23)cc1 | 68.5% |
| O=C(CSc1nc2sc3c(c2c(=O)n1-c1ccc(Cl)cc1)CCCC3)NNC(=O)c1ccc(Br)cc1 | 62.3% |
